# Several values for one entry are separate records, joined by “and”; a condition that tells them apart may be missing. Identical values can stand only once. Results filed as inconclusive are left out. A call without a number means that no potency is given here. The source holds several records for some structures; these can differ, active in one and inactive in another. Activity calls are given as the source filed them. Unless noted, calls follow the shape of the dose curve; as a rule, active = well fitted curve in the direction sought with a large enough effect in the repeat runs; inconclusive = weak or mixed curves; inactive = no such curve, though single readings can be large; an effect the other way counts as inactive or inconclusive.
# What was measured:
# [1] = qHTS assay to identify small molecule antagonists of the estrogen receptor alpha (ER-alpha) signaling pathway using the BG1 cell line in the presence of 0.1 nM 17-beta-estradiol - cell viability counter screen (AID 1259241); also: nearly all actives have a fitted effect of over 40% in size
# In short: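 Live-cell protease activity (CellTiter-Fluor fluorescence, 30 min) was read in the same wells after VM7Luc4E2 cells had been exposed to compounds with 0.1 nM 17beta-estradiol for 22 hr at 37C.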
# [2] = qHTS assay to identify small molecule antagonists of the androgen receptor (AR) signaling pathway using the MDA cell line in the presence of 0.5 nM R1881 - cell viability counter screen (AID 1259242); also: nearly all actives have a fitted effect of over 45% in size
# In short: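 MDA-kb2 cells (human breast carcinoma, stably carrying MMTV-luciferase reporter) were exposed to compounds with 0.5 nM R1881 (final) for 16 hr at 37C, 0% CO2; viability then read as live-cell protease fluorescence (CellTiter-Fluor, 30 min) in the same wells.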
# [3] = biological target: Estrogen receptor (Homo sapiens) (UniProt P03372); assay: qHTS assay to identify small molecule antagonists of the estrogen receptor alpha (ER-alpha) signaling pathway using the BG1 cell line in the presence of 0.1 nM 17-beta-estradiol (AID 1259244); also: nearly all actives have a fitted effect of over 50% in size
# In short: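 VM7Luc4E2 cells (endogenous full-length ER-alpha, stable 4xERE-luciferase) were grown 5 days in phenol red-free medium with charcoal-stripped FBS, then exposed 22 h at 37C to compounds plus 0.1 nM (final) 17beta-estradiol; ONE-Glo luminescence read-out.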
# [4] = qHTS assay to identify small molecule HDAC inhibitors (AID 1259364); also: nearly all actives have a fitted effect of over 45% in size; also: potency is read from the fitted curve at half-maximal effect
# In short: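 Wild-type HCT-116 cells were plated overnight, exposed to compounds for 2 h at 37 °C, then given HDAC-Glo class I/II luminogenic reagent for 30 min at room temperature before luminescence was read.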
# [5] = qHTS assay to identify small molecule HDAC inhibitors - cell viability counter screen (AID 1259365); also: series mostly up to about 92 µM; nearly all actives have a fitted effect of over 50% in size
# In short: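 HCT-116 (wild type), 1,500 cells/well, overnight 37C/5% CO2; compound in DMSO 2hr; CellTiter-Glo 30min RT; luminescence read.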
# [6] = qHTS assay to identify small molecule agonists of the sonic hedgehog signaling (Shh) pathway - cell viability counter screen (AID 1259366); also: nearly all actives have a fitted effect of over 50% in size
# In short: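 CellTiter-Fluor fluorescence read-out, 1 hr at 37C, added after 23hr compound exposure. Cells: 3T3 Gli1-Luc, an NIH/3T3 clone with stably integrated Gli1-Luc reporter, plated 4hr before compound.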
# [7] = qHTS assay to identify small molecule antagonists of the sonic hedgehog signaling (Shh) pathway - cell viability counter screen (AID 1259367); also: nearly all actives have a fitted effect of over 55% in size
# In short: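 After a 4 hr settling period, 3T3 Gli1-Luc cells were treated with DMSO-dissolved chemicals and conditioned medium, kept 24 hr at 37C in 5% CO2, and assayed for viability by CellTiter-Fluor fluorescence following 1 hr reagent incubation.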
# [8] = qHTS assay to identify small molecule agonists of the sonic hedgehog signaling (Shh) pathway (AID 1259368; calls by dose curve; also: series mostly up to about 92 µM; nearly all actives have a fitted effect of over 15% in size)
# In short: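 NIH/3T3-derived 3T3Gli1-Luc cells carrying a stably integrated Gli1 response element–firefly luciferase reporter were plated, left 4 hr at 37 C, then given compounds in DMSO for 24 hr. Luminescence was read 30 min after adding luciferase reagent.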
# [9] = qHTS assay to identify small molecule antagonists of the sonic hedgehog signaling (Shh) pathway (AID 1259369; calls by dose curve; also: nearly all actives have a fitted effect of over 45% in size; also: potency is read from the fitted curve at half-maximal effect)
# In short: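 NIH/3T3-derived 3T3Gli1-Luc cells with stably integrated Gli1-Luc reporter were preincubated 4hr at 37 C, then given compounds in DMSO plus Shh conditioned medium and incubated 24hr. Firefly luciferase luminescence read after 30min reagent at room temperature.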
# [10] = qHTS assay to identify small molecule agonists of the androgen receptor (AR) signaling pathway in the presence of an antagonist - cell viability counter screen (AID 1259379); also: series mostly up to about 92 µM; nearly all actives have a fitted effect of over 25% in size
# In short: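 MDA-kb2 human breast carcinoma cells (stable MMTV-luciferase, AR/GR responsive) were seeded 3,000 cells/well, pre-incubated 5 hr at 37C without CO2, then given 3.0uM nilutamide and compounds at 15 concentrations for 16 hr. Viability was read by CellTiter-Fluor fluorescence.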
# [11] = qHTS assay to identify small molecule agonists of the estrogen receptor beta (ER-beta) signaling pathway - cell viability counter screen (AID 1259380); also: nearly all actives have a fitted effect of over 30% in size; also: potency is read from the fitted curve at half-maximal effect
# In short: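 ER-beta-UAS-bla HEK293T cells in medium with 2% charcoal-stripped FBS were preincubated 6 hr at 37C, dosed with compound in DMSO for 16 hr, then after the bla read, CellTiter-Glo was added for 30 min at room temperature; luminescence recorded.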
# [12] = qHTS assay to identify small molecule antagonists of the estrogen receptor beta (ER-beta) signaling pathway - cell viability counter screen (AID 1259382); also: series mostly up to about 92 µM; nearly all actives have a fitted effect of over 55% in size
# In short: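 ER-beta-UAS-bla HEK293T cells (2,000/well, 2% charcoal-stripped FBS) were pre-incubated 6 hr at 37C, then given compound plus 1nM final 17-beta-estradiol for 16 hr. Viability was read in the same wells by CellTiter-Glo luminescence after 30 min at room temperature.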
# [13] = biological target: Estrogen receptor (Homo sapiens) (UniProt P03372); assay: qHTS assay to identify small molecule agonists of the estrogen receptor alpha (ER-alpha) signaling pathway in the presence of an antagonist (AID 1259383; calls by dose curve; also: nearly all actives have a fitted effect of over 15% in size; also: potency is read from the fitted curve at half-maximal effect; as to activation: top concentration of the series differs between compounds)
# In short: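 VM7Luc4E2 cells (endogenous full-length ER-alpha, 4×ERE-luciferase) were precultured 5 days in phenol red-free medium with 10% charcoal-stripped FBS, given 10.0nM ICI-182,780 (final), then treated with compounds at 15 concentrations for 22hr at 37C; luminescence read with ONE-Glo.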
# [14] = qHTS assay to identify small molecule agonists of the estrogen receptor alpha (ER-alpha) signaling pathway in the presence of an antagonist - cell viability counter screen (AID 1259386); also: series mostly up to about 92 µM; nearly all actives have a fitted effect of over 30% in size
# In short: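 VM7Luc4E2 cells (endogenous full-length ER-alpha, 4×ERE-luciferase) were held 5 days in phenol red-free medium with 10% charcoal-stripped FBS, plated, then given 10.0nM ICI-182,780 and compounds at 15 concentrations for 22hr at 37C; viability read by CellTiter-Fluor fluorescence.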
# [15] = qHTS assay to identify small molecule agonists or antagonists of the thyroid stimulating hormone receptor (TSHR) signaling pathway - wild type cell line counter screen (AID 1259384; calls by dose curve)
# In short: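 Wild-type HEK293 cells were plated 18 h at 37 C/5% CO2, pin-dosed with compound plus Ro20-1724 medium, held 30 min at room temperature, then given cAMP-d2 and anti-cAMP-cryptate; fluorescence was read after 1 h. Fifteen concentrations, triplicate.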
# [16] = biological target: Thyrotropin receptor (Homo sapiens) (UniProt P16473); assay: qHTS assay to identify small molecule antagonists of the thyroid stimulating hormone receptor (TSHR) signaling pathway (AID 1259385; calls by dose curve; also: nearly all actives have a fitted effect of over 20% in size)
# In short: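 TSHR-HEK293 cells were plated and held 18 h at 37C/5% CO2, then given compound plus Ro20-1724 and stimulated with TSH at 1.5 ng/mL final. After 30 min at room temperature, cAMP was detected with cAMP-d2/anti-cAMP-cryptate (1 h) by fluorescence.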
# [17] = qHTS assay to identify small molecule phospholipidosis (PLD) inducers (AID 1259344; active = well fitted curve in the direction sought with a large enough effect; an effect the other way counts as inactive or inconclusive)
# In short: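 HepG2 cells grown on collagen I take up LipidTOX Red while exposed to compound for 24 h; after fixation they are imaged at 20x and pit metrics are extracted.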
# [18] = biological target: Estrogen receptor beta (Homo sapiens) (UniProt Q92731); assay: qHTS assay to identify small molecule agonists of the estrogen receptor beta (ER-beta) signaling pathway (AID 1259377; active = well fitted activation curve with a large enough effect in the signal ratio in the repeat runs, not every such curve was filed as active; the % refers to the signal ratio)
# In short: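 Beta-lactamase reporter readout: fluorescence of LiveBLAzer B/G FRET substrate after 2 h at room temperature, following 16 h compound treatment of ER-beta-UAS-bla HEK293T cells at 37C in 2% charcoal-stripped FBS medium.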
# [19] = biological target: Estrogen receptor beta (Homo sapiens) (UniProt Q92731); assay: qHTS assay to identify small molecule antagonists of the estrogen receptor beta (ER-beta) signaling pathway (AID 1259378; active = well fitted inhibition curve with a large enough effect in the signal ratio in the repeat runs, not every such curve was filed as active; the % refers to the signal ratio; also: potency is read from the fitted curve at half-maximal effect)
# In short: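 ER-beta-UAS-bla HEK293T (GripTite) cells in 2% charcoal-stripped FBS medium were preincubated 6 hr at 37C, dosed with compound, then stimulated with 1 nM E2 (final) for 16 hr; beta-lactamase reporter read by B/G FRET fluorescence after 2 hr substrate loading.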
# Chain of Estrogen receptor (Homo sapiens) (P03372 whole entry, looked up): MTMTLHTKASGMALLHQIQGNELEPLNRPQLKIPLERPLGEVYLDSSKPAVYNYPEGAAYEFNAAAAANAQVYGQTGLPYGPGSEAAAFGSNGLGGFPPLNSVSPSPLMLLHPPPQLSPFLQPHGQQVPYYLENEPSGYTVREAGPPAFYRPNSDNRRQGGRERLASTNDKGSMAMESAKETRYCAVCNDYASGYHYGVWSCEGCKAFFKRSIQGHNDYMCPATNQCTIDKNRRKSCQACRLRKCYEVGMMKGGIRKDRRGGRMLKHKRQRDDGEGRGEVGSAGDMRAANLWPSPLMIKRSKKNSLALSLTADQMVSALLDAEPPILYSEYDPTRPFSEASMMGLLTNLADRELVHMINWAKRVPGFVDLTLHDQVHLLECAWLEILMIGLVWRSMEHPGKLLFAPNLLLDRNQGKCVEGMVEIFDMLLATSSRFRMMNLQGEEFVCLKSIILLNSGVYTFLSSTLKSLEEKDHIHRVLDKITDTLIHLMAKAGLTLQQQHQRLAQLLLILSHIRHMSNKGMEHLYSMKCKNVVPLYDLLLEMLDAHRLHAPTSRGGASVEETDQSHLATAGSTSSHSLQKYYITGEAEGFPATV
# Chain of Estrogen receptor beta (Homo sapiens) (Q92731 whole entry, looked up): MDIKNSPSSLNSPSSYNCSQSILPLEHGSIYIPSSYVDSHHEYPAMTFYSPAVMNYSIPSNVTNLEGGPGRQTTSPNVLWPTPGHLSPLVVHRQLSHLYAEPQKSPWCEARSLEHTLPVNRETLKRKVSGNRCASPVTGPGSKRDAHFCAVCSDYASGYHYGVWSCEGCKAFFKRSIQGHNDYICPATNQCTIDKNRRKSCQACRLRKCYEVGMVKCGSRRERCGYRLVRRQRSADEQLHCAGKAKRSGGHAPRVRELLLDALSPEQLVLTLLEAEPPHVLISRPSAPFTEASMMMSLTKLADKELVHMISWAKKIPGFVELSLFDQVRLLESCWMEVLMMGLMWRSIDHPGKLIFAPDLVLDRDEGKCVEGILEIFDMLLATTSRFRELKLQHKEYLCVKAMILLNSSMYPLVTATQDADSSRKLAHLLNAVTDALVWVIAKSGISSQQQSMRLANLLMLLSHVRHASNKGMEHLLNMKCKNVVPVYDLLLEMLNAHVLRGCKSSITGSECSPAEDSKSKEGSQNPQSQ
# Chain of Thyrotropin receptor (Homo sapiens) (P16473 whole entry, looked up): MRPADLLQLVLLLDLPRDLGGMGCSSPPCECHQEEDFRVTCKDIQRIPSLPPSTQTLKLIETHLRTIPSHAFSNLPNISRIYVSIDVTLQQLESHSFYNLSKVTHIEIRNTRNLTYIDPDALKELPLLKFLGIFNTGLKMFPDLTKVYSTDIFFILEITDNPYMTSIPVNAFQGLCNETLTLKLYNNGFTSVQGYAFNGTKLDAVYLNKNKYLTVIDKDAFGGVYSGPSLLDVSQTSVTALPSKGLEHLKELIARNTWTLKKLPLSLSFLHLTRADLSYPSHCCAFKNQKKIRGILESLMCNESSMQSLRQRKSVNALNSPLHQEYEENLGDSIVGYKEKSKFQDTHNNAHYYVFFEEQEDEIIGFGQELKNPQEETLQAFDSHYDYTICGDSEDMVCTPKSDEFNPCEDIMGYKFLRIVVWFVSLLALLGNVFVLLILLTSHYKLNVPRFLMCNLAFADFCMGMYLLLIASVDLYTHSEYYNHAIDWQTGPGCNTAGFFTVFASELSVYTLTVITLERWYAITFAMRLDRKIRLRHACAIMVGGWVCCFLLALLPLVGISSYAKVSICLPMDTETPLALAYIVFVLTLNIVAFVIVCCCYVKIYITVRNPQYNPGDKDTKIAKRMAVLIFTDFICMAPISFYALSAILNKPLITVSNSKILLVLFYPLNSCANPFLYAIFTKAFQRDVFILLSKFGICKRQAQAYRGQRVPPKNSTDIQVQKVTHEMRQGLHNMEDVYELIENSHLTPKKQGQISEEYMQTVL
Compound,Potency [1],Potency [2],Potency [3],Potency [4],outcome [5],Potency [6],Potency [7],Potency [8],Potency [9],Potency [10],Potency [11],Potency [12],Potency [13],Potency [14],outcome [15],outcome [16],outcome [17],Potency [18],Potency [19]
Clc1nc(Cl)nc(Cl)n1,inactive,inactive,inactive,inactive,inactive,inactive,inactive,inactive,inactive,inactive,inactive,inactive,inactive,inactive,–,–,–,–,–
CCCCCCOC(=O)c1ccccc1C(=O)OCCCCCC,inactive,inactive,inactive,49.5 µM (active) and inactive,inactive,inactive,inactive,inactive,inactive,–,inactive,inactive,inactive,inactive,inactive,inactive,–,–,–
CCOP(=S)(OCC)O/N=C(\C#N)c1ccccc1,inactive,inactive,–,inactive,inactive,inactive,inactive,inactive,inactive,–,inactive,inactive,–,inactive,–,inactive,inactive,inactive,inactive
C#C[C@]1(O)CC[C@H]2[C@@H]3CCC4=CC(=O)CC[C@]4(C)[C@H]3CC[C@@]21C,inactive,inactive,–,inactive,inactive,inactive,inactive,inactive,inactive,inactive,inactive,inactive,–,inactive,inactive,inactive,inactive,inactive,inactive
O=P(O)(O)CCCl,inactive,inactive,inactive,inactive,inactive,inactive,inactive,inactive,inactive,inactive,inactive,inactive,inactive,inactive,inactive,inactive,–,–,–
CC(C)=CC1C(C(=O)OCc2coc(Cc3ccccc3)c2)C1(C)C (stereo unspecified),inactive,inactive,inactive,inactive,inactive,inactive,inactive,inactive,24.4 µM (active) and 30.6 µM (active),inactive,–,inactive,inactive,inactive,inactive,–,–,–,–
C=CCc1ccc(OC)cc1,inactive,inactive,–,inactive,inactive,inactive,inactive,inactive,inactive,–,inactive,inactive,–,inactive,–,inactive,–,inactive,inactive
O=C(O)C(F)(F)C(F)(F)C(F)(F)C(F)(F)C(F)(F)C(F)(F)C(F)(F)F,inactive,inactive,–,inactive,inactive,inactive,inactive,inactive,inactive,inactive,30.6 µM (active) and 24.3 µM (active),inactive,–,inactive,–,inactive,–,inactive,–
CCC(CC)Nc1c([N+](=O)[O-])cc(C)c(C)c1[N+](=O)[O-],inactive,inactive,–,–,inactive,inactive,inactive,inactive,inactive,inactive,61.1 µM (active),inactive,–,inactive,–,inactive,–,inactive,–
S=C1NCCN1,inactive,inactive,–,–,inactive,inactive,inactive,inactive,inactive,–,inactive,inactive,–,inactive,inactive,inactive,–,–,–
O=Cc1ccco1,inactive,inactive,–,–,inactive,inactive,inactive,inactive,inactive,inactive,inactive,inactive,–,inactive,inactive,inactive,inactive,–,–
CCC(C)(c1ccc(O)cc1)c1ccc(O)cc1,inactive,inactive,–,inactive,inactive,inactive,inactive,inactive,24.3 µM (active) and 61.1 µM (active),inactive,inactive,inactive,9.68 µM (active) and 8.63 µM (active),inactive,inactive,inactive,–,inactive,0.243 µM (active)
Cc1cccc(N)c1N,inactive,inactive,–,–,inactive,inactive,inactive,–,29.6 µM (active) and inactive,–,inactive,inactive,–,inactive,inactive,inactive,–,inactive,inactive
c1ccc(N=Nc2ccccc2)cc1,inactive,inactive,–,30.6 µM (active),inactive,inactive,inactive,inactive,inactive,inactive,inactive,inactive,–,inactive,inactive,inactive,–,–,–
C1=Cc2cccc3cccc1c23,inactive,inactive,–,–,inactive,inactive,inactive,inactive,inactive,–,inactive,inactive,–,inactive,–,inactive,–,–,–
CCN(CC)N=O,inactive,inactive,–,–,inactive,inactive,inactive,inactive,inactive,inactive,inactive,inactive,–,inactive,–,inactive,–,–,–
O=C(CCl)c1ccccc1,inactive,inactive,–,–,inactive,inactive,inactive,inactive,–,–,inactive,inactive,–,inactive,–,inactive,–,–,inactive

# From PubChem BioAssay (Tox21)
